# Sampled rows, rich in hits. Any-hit rate of the full collection: about 3.7%.
# Anthrax LF inh2: Bacillus anthracis LF protease inhibitors, primary screen, biochemical, multiplex microsphere, MLPCN library. multiplex microsphere protease cleavage assay. 360,000 tested, 0.12% active. Lethal factor (Bacillus anthracis), P15917. inhibition, % at 10 µM. AID 588501, 2011
# BoNT A protease: BoNT/A light chain protease inhibitors, primary screen, biochemical, flow cytometry, MLPCN library; Botulinum neurotoxin type A light chain protease (Clostridium botulinum A str. ATCC 3502); multiplex microsphere protease substrate cleavage; inhibition, % at 10 µM; 360,000 tested, 0.17% active
# BoNT-F LC inh: BoNT/F light chain protease inhibitors, primary screen, biochemical, flow cytometry, MLPCN library; Botulinum neurotoxin type F light chain protease (Clostridium botulinum); Multiplex microsphere protease cleavage assay; inhibition, % at 10 µM; 360,000 tested, 0.22% active; AID 588497, 2011; in the data active means inhibition above about 35%, passing the limit was not always enough; inconclusive means no clear call, values can overlap the other calls
# Bead autofluor: flagged as autofluorescent in microsphere protease counterscreen | compound autofluorescence counterscreen, microsphere flow cytometry; active compounds read high | fluorescence intensity (concentration not given with the values) | 360,000 tested, 3.1% active | AID 624483; in the data active means fluorescence intensity above about 16000; inconclusive means no clear call, values can overlap the other calls
# MazF activator: activators of E. coli MazEF toxin-antitoxin RNase, primary screen, biochemical, fluorescence, uHTS; Endoribonuclease toxin MazF (Escherichia coli (strain K12)), P0AE70; FAM/BHQ RNA-DNA oligo cleavage fluorescence, 5 h; activation, % at 20 µM; 350,000 tested, 0.32% active; in the data active means activation above about 50%
# Target sequence (P0AE70 whole entry, looked up): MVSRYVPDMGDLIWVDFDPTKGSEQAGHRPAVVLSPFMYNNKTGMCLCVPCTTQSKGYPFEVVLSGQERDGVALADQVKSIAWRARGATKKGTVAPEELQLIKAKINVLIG
# Hits are given with their value; 0 = inactive; ? = inconclusive; - = no result given. Unless noted, no stated cut-off is given here; in the data, active means inhibition above about 30%; inconclusive means no clear call, values can overlap the other calls; inactive means below that.
SMILES,Anthrax LF inh2,BoNT A protease,BoNT-F LC inh,Bead autofluor,MazF activator
COCCN(CCOC)C(=O)c1ccc(CSc2nc3ccccc3s2)cc1,0,0,0,0,0
Cc1cccc(C)c1NC(=O)Cn1c(=O)n(CCCC(=O)NCc2ccco2)c(=O)c2sccc21,0,0,0,22217,0
COc1ccc(-c2cc3ccccc3oc2=O)cc1NC(=O)c1ccc(Br)o1,0,0,0,0,0
COC(=O)c1ccc(NC(=O)COC(=O)C2CCC2)cc1,0,0,0,?,0
Cc1cc(C)cc(CC2CC(=O)N(c3ccc(Cl)cn3)C2=O)c1 (stereo unspecified),0,0,0,22513,0
Cc1ccc(NC(=O)C2CCN(S(C)(=O)=O)CC2)cc1,0,?,0,22760,0
CCOC1=C2[C@H](c3ccc(Cl)cc3)N(S(=O)(=O)c3ccc(C)cc3)C[C@H]2n2c(=O)n(-c3ccccc3)c(=O)n2C1,0,0,0,0,-
O=C(Nc1ccc(N2CCOCC2)nc1)c1ccc(F)cc1,0,0,0,22364,0
Cc1cccc2cc(C(c3nnnn3Cc3ccc4c(c3)OCO4)N3CCCC3)c(=O)[nH]c12 (stereo unspecified),0,0,0,0,0
Cc1ccccc1-c1noc(C23CC4CC(CC(C4)C2)C3)n1,0,0,0,21714,0
Cc1nc(NCc2ccco2)c2c(C)c(C)sc2n1,0,0,0,16784,0
Oc1c(N=Nc2ccccn2)ccc2ccccc12,0,36,0,0,0
CCOc1cc(C(=O)OCC(=O)c2c(C)[nH]c3ccccc23)ccc1OCC(=O)N1CCOCC1,0,?,0,21648,0
CCCCC(=O)Nc1ccc(NC(=O)c2ccc3c(c2)OCO3)cc1OC,0,0,0,22707,0
CCCn1nc(C(=O)Nc2cc(OCC)c(N3CCOCC3)cc2OCC)c2ccccc2c1=O,0,0,0,0,0
O=C1CSC(c2cccnc2)N1c1ccccc1 (stereo unspecified),0,0,0,0,0
CC(Oc1ccccc1)C(=O)Nc1nnc(S(=O)(=O)N(C)c2ccccc2)s1 (stereo unspecified),0,0,0,0,0
O=C(Nc1ccc2c(c1)oc1ccccc12)c1ccncc1,0,0,0,16791,0
Cc1ccccc1-c1noc(C2CCCCC2)n1,0,?,0,22659,0
Cc1ccc(Cn2c(=O)cc(C(=O)O)c3ccccc32)cc1,0,0,0,0,0
O=C(Nc1cccn(Cc2c(Cl)cccc2Cl)c1=O)C1CC1,0,0,0,0,0
CC1(c2nnnn2-c2ccc3c(c2)OCCO3)CCC(=O)N1Cc1ccc(F)cc1 (stereo unspecified),0,0,0,0,-
COc1cc2c(cc1NS(=O)(=O)N1CCCCC1)oc1ccccc12,0,0,0,23461,0
CCc1c(O)nc(SCC(N)=O)n(-c2ccccc2F)c1=O,0,0,0,0,0
O=C(Oc1c(Cl)cc(Cl)c2cccnc12)N1CCCCC1,0,?,0,21476,0
SMILES,Anthrax LF inh2,BoNT A protease,BoNT-F LC inh,Bead autofluor,MazF activator
CC(C)Sc1nc(C(F)(F)F)cc(=O)n1-c1ccccc1,0,?,0,20162,0
CC12CN3CC(C)(CN(C1)C3c1cccs1)C2O (stereo unspecified),0,0,0,17129,0
C#CCOCCOCCOCCNc1nc(N2CCN(C(=O)CCCCCCCCCCNC(=O)Cn3cc(C[C@@H](C)O)nn3)CC2)nc(N2CCN(C(=O)CCCCCCCCCCNC(=O)[C@H](CCCCN)n3cc(CCCC(=O)O)nn3)CC2)n1,0,0,0,0,0
CCOc1ccc(Cl)cc1-c1cc(C(=O)Nc2ccc(C(C)C)cc2)[nH]n1,0,0,0,0,-
Cc1ccc(NC(=O)c2cc3nc(C)cc(C)n3n2)cc1,0,0,0,20310,0
CC1=C(C(=O)N2CCOCC2)C(c2ccccc2F)C2=C(CC(C)(C)CC2=O)N1 (stereo unspecified),0,0,0,19197,0
COc1cccc2c1OCC/C2=N\NC(=O)COc1ccccc1C,0,0,0,0,0
COc1ccc(Cl)cc1NC(=S)NCc1ccco1,0,0,0,23985,0
O=C(NCc1nnnn1-c1ccc(Cl)cc1)C(=O)c1c[nH]c2ccccc12,0,0,0,0,0
O=C1[C@H]2[C@@H](C(=O)N1c1cc(Cl)cc(Cl)c1)[C@]1(C(=O)Nc3ccccc31)N1CCC[C@@H]21,0,0,0,20946,0
CCOC(=O)[C@]12CCCC=C1N(Cc1ccc3c(c1)OCO3)C(=O)[C@H](CC(=O)NCCc1ccccc1OC)C2,0,0,0,0,-
Cc1ccc(S(=O)(=O)NC(=O)c2cccn2C)cc1,0,0,0,16326,0
COc1ccc(Oc2nc3ccccc3n(C)c2=O)cc1,0,0,0,16246,0
C=CCNC(=O)COc1ccc(Br)cc1Cl,0,0,0,20768,0
O=C(C(=O)N1CCCCCC1)c1c[nH]c2ccccc12,0,0,?,0,0
Cc1ccc(-c2csc3nc(C)n(N)c(=O)c23)o1,0,?,0,22183,0
C/C(=N\NC(=O)c1ccccc1O)c1c(O)cc(C)oc1=O,0,0,0,17536,0
Cc1ccc(-c2cc(-c3ccc4c(c3)OCO4)c(C#N)c(N)n2)o1,0,0,0,0,0
COc1ccc(NC(=O)NS(=O)(=O)c2ccc(C)cc2)cn1,0,0,0,0,0
CC(C)(C)c1ccc(C(=O)Nc2ccc(CN3CCS(=O)(=O)CC3)cc2)cc1,0,0,?,?,0
Cc1ccc(CN2CCC2(C)C(=O)NC2CCc3ccccc32)cc1 (stereo unspecified),0,0,0,0,-
CCC(=O)N1CCc2cc(S(=O)(=O)NCCC(=O)N3CCc4ccccc4C3)ccc21,0,0,0,0,0
CCc1nc2ccc(C(=O)Nc3ccc4c(c3)OCC(=O)N4)cn2c1N(C)Cc1nccn1C,0,0,0,0,-
Nc1cc(Br)cc2c1[nH]c(=O)c1ccccc12,0,0,0,0,0
O=C(COC(=O)c1ccccn1)NCCc1ccc(Cl)cc1,0,0,0,0,0
C=Cn1cc(CNC[C@H]2O[C@@H](n3ccc(N)nc3=O)[C@H](O)[C@@H]2O)c(C)n1,0,0,0,0,0
Cc1cccc(NC(=O)C2C(C(=O)O)C3C=CC2C32CC2)c1C (stereo unspecified),0,0,0,0,0

# Screening results (PubChem)
